Source: ChEMBL document CHEMBL3988442, “University of Dundee, Small-Polar-MMV Screening Library” (2021)
Out of some 38,000 compounds screened, about 1,200 (3.2%) showed an effect of 50% or more. The median lay at about -58%. Many of the other results were omitted from the sample, so strong results are more common in it than they were.

Each compound was assayed on Plasmodium falciparum (assay: Calibr Malaria Delayed Death Assay SOP). Settings: concentration 4.99e-06 (unit not given; other assays of the set use mol/L).
Type: functional, organism-based
Parameters: scale not given: in the data most compounds retested in dose-response had high values

SMILES	Percent Effect [%]
Cc1cc(C)n(-c2cncc(NCCNS(C)(=O)=O)n2)n1	-82.28
c1cnc(N2CC3(CCN(C4CCOC4)CC3)c3ccccc32)nc1 (centres undefined)	-111.6
CN(Cc1ccc([S+](C)[O-])cc1)c1cncc(Br)c1 (centres undefined)	-68.65
Clc1cccnc1N1CCC(C2CCN(Cc3cccnc3)CC2)C1 (centres undefined)	-53.88
N#Cc1ccc(NCCCN2C(=O)COc3ccccc32)nc1	-38.04
c1cc(-c2ccc3c(c2)C2(CCNCC2)CC3)ccn1	-27.62
Cc1ccc(C(C(=O)N2CCC(Cc3noc(C)n3)CC2)N(C)C)cc1 (centres undefined)	25.87
CN(Cc1ccco1)C[C@H]1OC[C@@H]2CCN(Cc3cccnc3)C[C@@H]21.O=C(O)C(F)(F)F.O=C(O)C(F)(F)F.O=C(O)C(F)(F)F	-41.37
Cc1cc(C(=O)NCc2ccco2)nn1C	-62.29
NC(=O)Nc1ccc(C(=O)NCCn2cccc2)cc1	-116.7
O=C(O)C(F)(F)F.O=C(c1cccnc1)N1CCC2(CC1)CC(Oc1ccccc1)CO2 (centres undefined)	-74.94
CC(C)c1nc2c(n1C)CCN(CC(=O)Nc1ccc(Cl)cn1)C2	-37.81
CC1CN(Cc2ccccc2)CCCN1CCCS(C)(=O)=O (centres undefined)	50.52
OC(CNc1nc(C2CCCC2)nc2c1CCNCC2)C(F)(F)F (centres undefined)	63.72
CCC1CN(CC(=O)NCCN2CCCC2)c2ccccc2S1 (centres undefined)	62.37
CC(C)Nc1nc2c(cc1C(=O)O)CCN(Cc1ccsc1)CC2.O=C(O)C(F)(F)F.O=C(O)C(F)(F)F	-107.1
Cc1c(C(=O)N2CCN(C)CC2)n(C)c2ccc(Cl)cc12	-1.924
CC1c2ncc(Cn3cccn3)n2CCN1S(C)(=O)=O.O=C(O)C(F)(F)F (centres undefined)	-110.2
CC(=O)N1CCc2c(nc(-c3ccccn3)nc2N(C)CC(O)CO)C1 (centres undefined)	-23.68
COC[C@@H]1CCC[C@@]12CN(C(=O)N1CCCC1)CCO2	-140.1
CN1CCN(CCNC(=O)C(OC2CCCC2)c2ccccc2)CC1 (centres undefined)	38.55
Cc1cccc(CN2CC[C@@H]3O[C@@H](C(=O)N4CCN(C)CC4)C[C@@H]32)c1	7.549
CC(=O)C1(c2ccccc2)CCN(C(=O)CC2CNCCO2)CC1 (centres undefined)	-46.22
O=C(O)c1cc(S(=O)(=O)Nc2cccc3c2OCCO3)c(Cl)cc1F	-73.09

SMILES	Percent Effect [%]
Cc1cnn(CC2CCCCN2C(=O)c2cccc(C(N)=O)c2)c1 (centres undefined)	-136.1
CCc1n[nH]c(C2CN(C(=O)CCCn3cccn3)CCO2)n1 (centres undefined)	-94.04
N#Cc1cnc(NCCCN2C(=O)COc3ccccc32)c(Cl)c1	-83.56
COc1ccc(-c2cc(CN)ccc2F)c(OC)c1OC	12.18
Cc1cccc(-n2ncc3c(=O)n(CCN4CCCCC4)cnc32)c1C	-32.3
NCC1(c2cccc(C(F)(F)F)c2)CCC1	23
CC(C)CC(C)NC1CCN(c2ccc(-c3cscn3)cc2)CC1 (centres undefined)	-115.7
CC(=O)C1(c2ccccc2)CCN(C(=O)C2CNCCO2)CC1 (centres undefined)	-83.28
O=C(C1CCC1)N1CC[C@@H]2CN(Cc3cccnc3)S(=O)(=O)[C@@H]2CC1	-57.62
Cc1cccc(C)c1OCCCN1CCN(CC2CCCO2)CC1 (centres undefined)	11.15
COc1ccc(OC)c(-n2cnnc2CCN)c1	-39.19
CCOCC(=O)N1CCC(C2CCN(Cc3ccc(Cl)cc3)C2)CC1 (centres undefined)	-3.864
CCc1ncc2c(n1)CN(Cc1nnc(CC)o1)CC2	-50.82
COc1ccc(-c2ccccc2CCN)c(OC)c1OC	81.6
CC(C(=O)NCc1cn2cc(Br)ccc2n1)S(C)(=O)=O (centres undefined)	-87.47
Cc1noc(-c2ccnc(N3CCC(CN4CCOCC4)CC3)c2)n1	-57.29
OC(CNc1ncnc2c1CCNCC2)C(F)(F)F (centres undefined)	-185.3
Cc1ccc(S(=O)(=O)Nc2ccc(-n3ccnc3C)nc2)cc1N(C)C	-25.67
COc1cccc(CN2CCCCCC2c2cccc(C)c2)c1O (centres undefined)	56.55
Cc1nc(N2CCN(C)CC2)ncc1C(=O)N1CCCCCC1	-28.58
O=C(O)C(F)(F)F.O=C(O)C(F)(F)F.OCCN1CC2(CCN(CC3CC3)CC2)c2ccccc21	-50.6
CCC1CN(CC(=O)NCCN2CCCCCC2)c2ccccc2S1 (centres undefined)	72.72
COCCNC(=O)c1cccnc1Oc1ccc(Cl)cc1	-11.3
CC(NC1CCCC1)c1ccccc1-n1cccn1 (centres undefined)	80.66

SMILES	Percent Effect [%]
Cc1ccc(C(=O)N2CCN(c3ccnc4ccsc34)CC2)o1	5.694
CCn1ncc2c1C(COC)CN(Cc1cnn(C)c1)C2 (centres undefined)	-1.77
COc1cccc(Cn2cc(N3C(=O)[C@H]4CCCC[C@H]4C3=O)cn2)c1	-60.69
CN(Cc1ccc(-n2cccn2)cc1)c1cc(N)nc(N)n1	39.62
CN(CC1Cc2ccccc2CN1C)c1nc(N)nc2c1CCNCC2 (centres undefined)	-16.74
CN1CCN(S(=O)(=O)c2cccnc2)c2cnccc21	-116.1
Cc1nc2c(c(NCC(O)C(F)(F)F)n1)CCNCC2 (centres undefined)	-130.8
COc1ccccc1CCNC(=O)NCC(=O)Nc1cccnc1	-188.8
CN(CCO)c1nc(-c2ccccn2)nc2c1CCNC2	-87.29
CC(=O)Nc1nc2c(s1)C1(CCCC1)Nc1ccccc1S2	-91.88
Cc1ccc2c(c1)CCC21CCN(C(=O)CN(C)C)CC1.O=C(O)C(F)(F)F	50.73
CC(C)CC(C)NC1CCN(c2cccc(-c3cscn3)c2)CC1 (centres undefined)	51.64
CN1CCC2(CCN(S(=O)(=O)c3ccc(-c4cnco4)s3)CC2)C1	67.52
O=C(O)C(F)(F)F.O=C1C[C@H]2[C@@H](CCN2C(=O)c2ccoc2)N1CCN1CCOCC1	-16.54
O=C(NC[C@H]1C[C@@H]2CCN1C[C@@H]2CN1CCCCC1)Nc1ccccc1	-35.07
O=C(NCCc1coc(-c2ccccc2)n1)NC1CC1	-110.7
COc1ccccc1CN1C[C@@H]2COC[C@]2(COc2cccnc2)C1.O=C(O)C(F)(F)F.O=C(O)C(F)(F)F	52.99
Cc1ncc(CNC(=O)Cc2cccs2)c(C2CCCN2C)n1 (centres undefined)	-27.86
CC1Oc2c(cccc2C(=O)N2CCCCCC2)NC1=O (centres undefined)	-198.9
Cc1ccc(C)c(Oc2cc(-n3nc(C)c(C#N)c3N)nc(C)n2)c1	-175
COc1ccccc1N1CCC(CNC(=O)CN2CSCC2=O)C1 (centres undefined)	-74.71
Cc1cc(NC(=O)Cn2ccc(-c3ccc4c(c3)OCO4)n2)n(C)n1	-110.5
CCC(CNC(=O)c1cncc(Br)c1)N1CCc2ccccc2C1 (centres undefined)	65.67
Cc1nn(C)c(Oc2ccccc2)c1CNC1CCCCNC1=O (centres undefined)	-0.05055

SMILES	Percent Effect [%]
CCCN1CCN(c2ccc(-c3nc(C)no3)cn2)CC1	-136.9
CCN(CC)CCNC(=O)c1cnc(-c2ccccc2)nc1	-36.61
Cc1nc[nH]c1CN1CCCN(c2nc3ccccc3s2)CC1	54.13
CS(=O)(=O)N1CCO[C@@H]2CN(C(=O)C3CCOC3)CC[C@@H]2C1 (some centres undefined)	-33.97
Cc1cc(-c2cc(S(=O)(=O)N3C[C@H](C4CC4)[C@@H](N)C3)c(C)s2)[nH]n1	61.47
CC(C)CNC(=O)c1cn(C)c(=O)c2ccccc12	-112.9
CN(Cc1cc2n(n1)CCNC2)Cc1n[nH]c2c1CCC2	-20.1
O=C(O)C(F)(F)F.c1ccc2c(c1)N(CC1CCOC1)CC21CCN(c2cnccn2)CC1 (centres undefined)	68.42
COc1cccc(CN2CCCCCC2c2sccc2C)c1O (centres undefined)	-12.07
Cc1nc(CC2CCN(C(=O)C(c3ccccc3C)N(C)C)CC2)no1 (centres undefined)	-27.12
CN(C)CC(=O)N1CCC2(CCc3cc(-c4cccnc4)ccc32)CC1.O=C(O)C(F)(F)F.O=C(O)C(F)(F)F	79.5
CNS(=O)(=O)CCCN1CCCN(Cc2ccccc2)CC1C (centres undefined)	57.31
O=C(Cn1nc(Br)nc1Br)N1CCCCC1	-129.7
NC1CCCc2nc(-c3ccccc3)ncc21 (centres undefined)	-87.16
c1ccc(-c2nc3c(c(NCCn4ccnn4)n2)CCNCC3)nc1	6.036
CCN(C)C(=O)c1cccc(C(=O)N(C)Cc2cccc(O)c2)c1	-54.27
COc1cccc(OCC(=O)N(C)c2cccnc2)c1	-135.2
Clc1ccc(CN2CCC(C3CCN(Cc4cccnc4)CC3)C2)cc1 (centres undefined)	62.84
COCC1CCN(C(=O)c2cn(Cc3ccccc3F)nn2)CC1	-60.58
Cc1nc(CCNC(=O)C2CC(=O)N(C(C)C)C2)cs1 (centres undefined)	-69.29
Cc1ccc(NC2CCN(C(=O)COC3CCCC3)CC2)nn1	-115.6
CN1CCN(S(=O)(=O)c2cccc(F)c2)c2cnccc21	11.1
